# Assay results reported in PubChem BioAssay (Tox21).
# Inconclusive results are not listed. Calls of active or inactive are those of the source. Calls follow the shape of the full dose curve.
# Test: qHTS assay to identify small molecule agonists or antagonists of the thyroid stimulating hormone receptor (TSHR) signaling pathway - wild type cell line counter screen (AID 1259384)
# Settings: HEK293 wild type, cAMP HTRF counter-screen; series mostly up to 92.4 µM
# Outline: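 Wild-type HEK293 cells were plated 18 h at 37 C/5% CO2, pin-dosed with compound plus Ro20-1724 medium, held 30 min at room temperature, then given cAMP-d2 and anti-cAMP-cryptate; fluorescence was read after 1 h. Fifteen concentrations, triplicate.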
row,SMILES,outcome
1,COCCCOCCCOC,inactive
2,Nc1cc(=O)[nH]c(N)n1,inactive
3,NC(=O)c1cn(Cc2c(F)cccc2F)nn1,inactive
4,CO/N=C(/C(=O)N[C@@H]1C(=O)N2C(C(=O)OCOC(=O)C(C)(C)C)=C(C)CS[C@H]12)c1csc(N)n1,inactive
